# PubChem BioAssay (NCATS)
# Records with an inconclusive call do not appear. A number with no mark means an inactive call. The call rests on the fitted dose curve; in most records, active means well fitted curve in the direction sought with a large enough effect; inconclusive means small, poorly fitted or top-dose-only effect, or another doubt; inactive means no such curve, though single readings can be large; an effect the other way counts as inactive or inconclusive.
# Target: RecQ-like DNA helicase BLM (Homo sapiens) (UniProt P54132)
# Experiment: qHTS Validation Assay for Inhibitors of Bloom's syndrome helicase (BLM) (AID 2364);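 further: plate controls were DMSO vehicle for no effect and enzyme-free control for full effect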
# Settings: BLM helicase DNA unwinding, fluorescence, in vitro; series mostly up to 57.1 µM; activity change, negative = inhibition: at the top concentration
# Procedure, shortened: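 Forked 20-bp duplex substrate (200 nM, TAMRA/BHQ-2) plus 2 mM ATP added after 15 min compound preincubation with 50 nM enzyme, pH 8.0, poly(dI-dC) 2.5 ug/ml. Strand separation followed by fluorescence (525/598 nm) over 2 h, normalized to enzyme-free and DMSO controls.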
# RecQ-like DNA helicase BLM (Homo sapiens), sequence (P54132 whole entry, looked up): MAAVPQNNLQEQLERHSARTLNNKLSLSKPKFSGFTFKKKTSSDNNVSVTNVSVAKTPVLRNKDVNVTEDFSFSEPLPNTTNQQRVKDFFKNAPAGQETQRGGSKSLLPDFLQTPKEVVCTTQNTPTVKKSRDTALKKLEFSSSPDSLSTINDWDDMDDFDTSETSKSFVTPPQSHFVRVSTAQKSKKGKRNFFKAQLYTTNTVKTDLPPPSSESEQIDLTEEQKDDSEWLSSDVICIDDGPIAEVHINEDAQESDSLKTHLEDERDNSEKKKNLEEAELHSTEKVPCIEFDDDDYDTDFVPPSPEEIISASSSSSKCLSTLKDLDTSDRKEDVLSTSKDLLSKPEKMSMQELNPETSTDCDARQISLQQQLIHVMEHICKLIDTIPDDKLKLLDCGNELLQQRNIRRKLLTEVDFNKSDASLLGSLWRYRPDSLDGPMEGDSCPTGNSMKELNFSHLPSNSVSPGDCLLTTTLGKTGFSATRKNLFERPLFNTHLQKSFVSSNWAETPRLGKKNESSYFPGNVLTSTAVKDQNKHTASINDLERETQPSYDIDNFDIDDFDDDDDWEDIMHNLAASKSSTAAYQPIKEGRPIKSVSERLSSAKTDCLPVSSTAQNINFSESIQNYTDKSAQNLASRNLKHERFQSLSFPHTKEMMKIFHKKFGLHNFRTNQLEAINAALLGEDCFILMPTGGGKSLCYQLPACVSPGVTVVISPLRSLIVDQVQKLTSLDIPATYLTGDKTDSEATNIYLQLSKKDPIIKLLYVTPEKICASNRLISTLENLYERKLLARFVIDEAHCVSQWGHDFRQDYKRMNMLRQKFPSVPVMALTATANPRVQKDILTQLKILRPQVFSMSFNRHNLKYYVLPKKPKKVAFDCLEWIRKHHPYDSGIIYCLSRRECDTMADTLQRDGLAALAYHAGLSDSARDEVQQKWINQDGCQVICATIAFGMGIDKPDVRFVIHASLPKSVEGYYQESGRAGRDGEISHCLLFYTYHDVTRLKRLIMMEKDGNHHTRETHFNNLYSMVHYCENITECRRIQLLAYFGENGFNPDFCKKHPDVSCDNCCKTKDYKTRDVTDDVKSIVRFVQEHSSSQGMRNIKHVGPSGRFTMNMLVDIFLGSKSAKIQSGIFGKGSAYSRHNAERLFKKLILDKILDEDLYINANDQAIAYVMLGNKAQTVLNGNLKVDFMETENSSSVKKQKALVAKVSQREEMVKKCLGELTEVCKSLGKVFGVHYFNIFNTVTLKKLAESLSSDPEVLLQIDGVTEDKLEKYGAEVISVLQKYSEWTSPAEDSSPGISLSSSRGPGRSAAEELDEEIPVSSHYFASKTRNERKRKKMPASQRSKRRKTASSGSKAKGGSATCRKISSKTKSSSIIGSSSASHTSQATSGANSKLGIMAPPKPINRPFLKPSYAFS
row,SMILES,"activity change, negative = inhibition [%]"
1,CN[C@H](CC(C)C)C(=O)N[C@H]1C(=O)N[C@@H](CC(N)=O)C(=O)N[C@H]2C(=O)N[C@H]3C(=O)N[C@H](C(=O)N[C@H](C(=O)O)c4cc(O)cc(O)c4-c4cc3ccc4O)[C@H](O)c3ccc(c(Cl)c3)Oc3cc2cc(c3O[C@@H]2O[C@H](CO)[C@@H](O)[C@H](O)[C@H]2O[C@H]2C[C@](C)(N)[C@H](O)[C@H](C)O2)Oc2ccc(cc2Cl)[C@H]1O,-5.8
2,CN1CCc2cccc3c2C1Cc1ccc(O)c(O)c1-3 (stereo not given),-5.41
3,CC(=O)N[C@H](C(=O)O)C(C)(C)SN=O,-8.84
4,O=C(O)CC[C@@H](C(=O)O)N1C(=O)c2ccccc2C1=O,-8.25
5,CN(C)CCC(c1ccc(Cl)cc1)c1ccccn1 (stereo not given),-10.2
6,CN(C)c1nc(N)c(C(=O)N=C(N)N)nc1Cl,31.1
7,NCCNC(=O)c1ncsc1-c1cccc(F)c1,-3.32
8,CCCn1c(=O)c2[nH]c(-c3ccc(OCC(=O)NCCN)cc3)nc2n(CCC)c1=O,0.301
9,COc1ccc(/C=C/C(=O)Nc2ccccc2C(=O)O)cc1OC,-2.1
10,COc1cc(C(O)CO)ccc1OS(=O)(=O)O (stereo not given),-5.41
11,NO,-6.5
12,COc1cc2nc(N3CCN(C(=O)OCc4ccccc4)C(C(=O)NC(C)(C)C)C3)nc(N)c2cc1OC (stereo not given),-0.767
13,OC[C@H]1O[C@@H](n2cnc3c(NC4CCCCC4)ncnc32)[C@H](O)[C@@H]1O,-13.8
14,CCCCN1CCC(n2c(=O)[nH]c3ccccc32)CC1,-11.3
15,O=C(O)c1cc(=O)c2ccccc2[nH]1,-0.728

# Tested on: not listed separately
# Experiment: Cytometric Cell-Based qHTS for Inhibitors of the mTORC1 Signaling Pathway in MEF (Tsc2-/-, p53-/-) Cells (AID 2660);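 further: percent of cells above a phospho-rpS6 to PI ratio cutoff in each well; plate controls were DMSO for no effect and rapamycin for full effect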
# Settings: mTORC1 pathway cytometry; series mostly up to 38.3 µM; activity change, negative = inhibition: at the top concentration
# Procedure, shortened: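 Tsc2-/-, p53-/- MEFs (empty vector) exposed to compound 24 h at 37 C, fixed, stained with Alexa-488 anti-phospho-rpS6 Ser235/236 and propidium iodide. Acumen laser scanning; phospho-S6/PI ratio thresholded against 7.5 nM rapamycin, reported as % positive cells.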
row,SMILES,"activity change, negative = inhibition [%]"
1,Fc1cccc(/C=N/N=C/c2cccc(F)c2)c1,4.34
2,CC(C)(C)c1ccc(S(=O)(=O)/C=C/C#N)cc1,-28
3,COc1ccccc1N1CCN(CCCCNS(=O)(=O)c2cccc3c(N(C)C)cccc23)CC1,-14.5
4,CC(C)Cc1ccc([C@H](C)C(=O)O)cc1,2.87
5,CN1CCc2cccc3c2C1Cc1ccc(O)c(O)c1-3 (stereo not given),2.72
6,CN1CCc2ccccc2Cc2[nH]c3ccccc3c2CC1,9.21
7,CC(=O)N[C@H](C(=O)O)C(C)(C)SN=O,2.78
8,Cc1cc(NC(=O)Nc2ccc3c(ccn3C)c2)sn1,6.4
9,O=C(O)CC[C@@H](C(=O)O)N1C(=O)c2ccccc2C1=O,1.26
10,CN(C)CCC(c1ccc(Cl)cc1)c1ccccn1 (stereo not given),-20.8
11,C=CC(N)CCC(=O)O (stereo not given),3.76
12,CCCN(CC1CC1)c1nc(C)nc(Nc2c(Cl)cc(Cl)cc2Cl)c1Cl,3.34
13,CN(C)c1nc(N)c(C(=O)N=C(N)N)nc1Cl,-4.57
14,CN1CCc2cc(O)c(O)cc2C(c2ccccc2)C1 (stereo not given),-10.7
15,CCN1/C(=C/C(C)=O)Sc2ccc(OC)cc21,-2.32
16,NCCNC(=O)c1ncsc1-c1cccc(F)c1,4.18
17,CCCn1c(=O)c2[nH]c(-c3ccc(OCC(=O)NCCN)cc3)nc2n(CCC)c1=O,-8.5
18,Ic1ccc(N2CCN(Cc3c[nH]c4ncccc34)CC2)cc1,-19.3

row,SMILES,"activity change, negative = inhibition [%]"
1,COc1ccc(/C=C/C(=O)Nc2ccccc2C(=O)O)cc1OC,8.81
2,O=C(O)[C@@H]1C[C@@H](C(=O)O)N1,6.54
3,O=C1NC(O)=NC1(c1ccccc1)c1ccccc1,4.59
4,COc1cc(C(O)CO)ccc1OS(=O)(=O)O (stereo not given),-1.81
5,NO,-8.9
6,COc1cc2nc(N3CCN(C(=O)OCc4ccccc4)C(C(=O)NC(C)(C)C)C3)nc(N)c2cc1OC (stereo not given),0.604
7,OC[C@H]1O[C@@H](n2cnc3c(NC4CCCCC4)ncnc32)[C@H](O)[C@@H]1O,1.56
8,O=c1[nH]c2cc([N+](=O)[O-])c([N+](=O)[O-])cc2[nH]c1=O,11
9,c1ccc(-c2ccccn2)nc1,-2.41
10,CCCCN1CCC(n2c(=O)[nH]c3ccccc32)CC1,6.2
11,Oc1cc(O)cc(/C=C/c2ccc(O)c(O)c2)c1,-5.81
12,O=C(O)CNC(=O)C(CS)Cc1ccccc1 (stereo not given),-2.42
13,O=C(O)c1cc(=O)c2ccccc2[nH]1,-0.738
14,COc1ccc(NC(=O)/C=C/c2ccc(Cl)cc2)cc1,-2.99
15,Cn1c(=O)c2[nH]c(-c3ccccc3)nc2n(C)c1=O,-2.06
16,OCC1O[C@H](O)C(Cl)C(O)C1O (stereo not given in full),3.8
17,O=C(O)[C@@H]1C[C@H](C(=O)O)N1,5.2
